The values that follow come from PubChem BioAssay AID2187 (The Scripps Research Institute Molecular Screening Center, 2009).

Each structure is given as a SMILES string. About 1,200 (92%) of roughly 1,300 compounds were called active. The set was probably picked from earlier hits. These entries were drawn from the full list. A number with no mark means an inactive call.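 How the source made its calls: active means inhibition of the VIM-2 beta-lactamase enzyme above about 11% from the earlier first-round screen (limit read from the data); inactive means the rest.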

The assay has as its system VIM-2 metallo-beta-lactamase (Pseudomonas aeruginosa). As to the kind of experiment: inhibition of VIM-2 nitrocefin hydrolysis – biochemical, epi-absorbance, hits shared with IMP-1 screen, confirmation (AID 2187).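 Further: 0% = VIM-2 with DMSO and 100% = buffer wells without enzyme.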 To be noted: purified VIM-2, nitrocefin hydrolysis, at 5.6 µM, stronger effect = higher value.
`COc1cc(/C=N/Nc2nn3cnnc3c3ccccc23)cc(OC)c1OC`: the inhibition (usually the share of the control response that was lost under treatment) was 53.9% (active). For the compound `Cc1ccc(Cl)cc1-c1ccc(/C=N/n2cnnc2)o1`, the inhibition is 41.2% (active). As for `O=C(NC(=S)Nc1ccccc1C(=O)O)c1ccc(-c2ccc(Br)cc2)o1`, the inhibition is 8.47% (active). As to `CC(C)(C)CC(=O)Nc1nnc(SCC(=O)NCc2cccs2)s1`, the inhibition is 27.4% (active). With `COc1ccc(CCn2c(=N)c(C(=O)NCC3CCCO3)cc3c(=O)n4cccc(C)c4nc32)cc1OC` (configuration not stated), the inhibition was 27.6% (active). Next, `CN1CCN(c2ccc(NC(=O)c3ccc4c(c3)[nH]c(=O)n4Cc3ccc(F)cc3)cc2)CC1`: 33.6% (active); `CC1CCCC(C)N1CCCNC(=O)c1cc2c(=O)n(C)c3ccccc3c2n1C` (configuration not stated): 29.3% (active). For `CCN1CCN(C(=O)Cn2nc(C)n3c(cc4c(OC)cccc43)c2=O)CC1`, the inhibition was 41.4% (active).

In the case of `CCN(CC)CCOc1ccc2c(c1)C(=NNC(=O)c1ccccn1)c1cc(OCCN(CC)CC)ccc1-2`, the inhibition was 43.4% (active). Turning to `Cc1cc(C)c2nc3nc(C)cc(C)c3c(N)c2c1`, the inhibition is 28.1% (active). For `CCN1CCN(CCNC(=O)c2ccc3c(c2)NC(=O)/C(=C\c2ccc(OC)c(OC)c2)S3)CC1`, the inhibition was 30.4% (active). For the compound `Cc1cc(-c2ccc(/C=N/n3cnnc3)o2)c([N+](=O)[O-])cc1C`, the inhibition was 69.9% (active). On to `CCN1CCCC1CNC(=O)c1cc2c(=O)n(C)c3ccccc3c2n1C` (configuration not stated), for which the inhibition is 32.5% (active). Turning to `CCC1CCCCN1CCCNC(=O)c1cc2c(Cl)nc3ccccc3c2s1` (configuration not stated), the inhibition was 32.2% (active). Consider `COc1ccc(Nc2cc(C)nc(-n3nc(C)cc3C)n2)cc1`, for which the inhibition is 25.1% (active). Regarding `Cc1cccn2c(=O)c(C=O)c(Nc3ccc(S(N)(=O)=O)cc3)nc12`, the inhibition is 26.6% (active). Take `CCN(CC)c1ccc2cc(C(N)=O)/c(=N\NC(=O)c3ccncc3)oc2c1`: the inhibition was 37.4% (active). Next, `Fc1ccc(-c2ccc(CNCc3ccccn3)o2)cc1Cl`: 54.3% (active). As for `CCCc1ccc(OCCNC(=O)c2ccco2)cc1`, the inhibition was 0.92%. Consider `COc1nc(N=C(N)N)nc2c(C)cccc12`, for which the inhibition is 24.9% (active). For the compound `Cc1ccc2nc(C)c3c(c2c1)N(c1ccccc1)CC3`, the inhibition was 25.2% (active). With `Cc1nc2ccccc2c2oc(C(=O)NCCCN3CCC(C)CC3)cc12`, the inhibition is 29.2% (active).

For `Cn1c2ccccc2c(=O)c2c(O)cccc21`, the inhibition is 38.6% (active). As for `Cn1c(-c2sccc2OCc2cccc(C(F)(F)F)c2)n[nH]c1=S`, the inhibition was 37.3% (active). To `C=CCn1c(-c2ccccc2OCC)n[nH]c1=S` belongs 24.7% (active); to `CNC(=O)c1ccsc1NC(=O)c1ccc(S(=O)(=O)N2CCOCC2)cc1`, 26.7% (active); to `Clc1cc(-c2ccc(/C=N/n3cnnc3)o2)ccc1Br`, 57% (active).

For the compound `CCOc1cc(/C=C2\SC(N3CCCC(C)C3)=NC2=O)ccc1O` (configuration not stated), the inhibition is 20.7% (active). On to `Cc1cc(NCc2ccco2)n2c(nc3ccccc32)c1C#N`, for which the inhibition is 53% (active). To `Cc1cc([N+](=O)[O-])c(-c2ccc(/C=N/n3cnnc3)o2)cc1Cl` belongs 67.5% (active); to `CCOC(=O)N1CCN(C(=O)C2CCN(c3ncnc4c3sc3cccc(F)c34)CC2)CC1`, 22% (active); to `COC(=O)c1ccc(-c2noc(CN(Cc3ccccn3)CC3CCCO3)n2)cc1` (configuration not stated), 26.8% (active). Take `CN(C)CCNc1ccc(-c2n[nH]c(=O)c3ccccc23)cc1[N+](=O)[O-]`: the inhibition was 84.4% (active).

`CCOc1cc(/C=C2\SC(N3CCCCC3)=NC2=O)ccc1O`: the inhibition is 19% (active). On to `Cn1c(=O)c2c(nc(N3CCOCC3)n2CCNC2=NCCC2)n(C)c1=O`, for which the inhibition is 28% (active). With `CCc1cc(=O)oc2cc(C)cc(OCC(=O)N3CCC[C@@H]3C(=O)O)c12`, the inhibition is 19.7% (active). Next, `COc1ccc(/C=N/N(C)C2=NS(=O)(=O)c3ccccc32)cc1OC`: 20.6% (active). Next, `O=C1Nc2cc(C(=O)N3CCC(N4CCCCC4)CC3)ccc2S/C1=C\c1ccccc1`: 38.5% (active); `COc1ccc(Cc2nnc(NS(=O)(=O)Cc3ccccc3)s2)cc1`: 21.1% (active); `CC(NS(=O)(=O)c1ccccc1)c1n[nH]c(=S)n1-c1ccccc1` (configuration not stated): 28.1% (active). As to `COc1cc(-c2nn3c(-c4cccc(C)c4)nnc3s2)cc(OC)c1OC`, the inhibition was 22.1% (active). Take `O=C(COc1cc2oc(=O)c3c(c2cc1Cl)CCC3)NCCCN1CCOCC1`: the inhibition was 34.9% (active). For `COc1cc(NC(=O)C2=C(C)OCCS2)c(Cl)cc1C(=O)NCCN1CCN(C)CC1`, the inhibition is 34.3% (active). For the compound `Nc1nnc2c(C(F)(F)F)nc3ccccc3n12`, the inhibition was 21.3% (active).

With `CC(=O)c1ccc(-c2ccc(Cn3c(C)nc4cc(N)c(C)nc43)cc2)cc1`, the inhibition was 26.6% (active).

Regarding `O=C(NCCCN1CCOCC1)c1cnn2c(-c3ccccc3)cc(-c3ccccc3)nc12`, the inhibition was 45.4% (active).

As for `O=c1[nH]c(-c2ccccc2)c(-c2ccccc2)[nH]1`, the inhibition is 45.7% (active). For the compound `CCOCCCNc1c(CC)c(C)c(C#N)c2nc3ccccc3n12`, the inhibition is 20.6% (active).

`NC(=O)C1CCN(C(=O)COc2ccc3c4c(c(=O)oc3c2)CCC4)CC1`: the inhibition is 22.5% (active). On to `COC(=O)c1c(NC(=O)c2ccc(S(=O)(=O)N3CCOCC3)cc2)sc2c1CCN(C(C)C)C2`, for which the inhibition was 71.3% (active). For `COc1ccc(-c2nn3c(-c4ccccc4)nnc3s2)cc1OC`, the inhibition is 34.6% (active). Turning to `Nc1cccc2c1C(=O)N(Cc1nnc(-c3ccccc3Br)o1)C2=O`, the inhibition is 18.7% (active).
